Pf growth 48h = P. falciparum growth inhibition at 48 hours (one generation); actives 5.9% (n = 310,000); Potency, µM (highest dose often 28.7 µM), most hits filed as inhibitors; P. falciparum luciferase growth in erythrocytes, 48 h; AID 504832
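Firefly luciferase activity from engineered P. falciparum reports growth; inhibitors lower the luminescent signal. Cultures contained 2% hematocrit erythrocytes at 0.1% final parasitemia.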
AMA1 RON2 block = disrupts binding of P. falciparum AMA1 to RON2; AlphaScreen AMA1-biotinylated RON2 peptide binding; Potency, µM (series often up to 58.2 µM), hits mostly inhibitors; actives 0.2% (n = 360,000); also: nearly all actives have a fitted effect of over 45% in size
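AMA1 (3D7) with his tag at 25 nM final met compounds first, then biotinylated RON2 peptide at 25 nM; detection used donor plus acceptor beads, 10 µg/mL apiece, read by AlphaScreen after 30 min at room temperature.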
Pf growth 96h = P. falciparum growth inhibition at 96 hour, primary screen for plastid delayed-death inhibitors; P. falciparum luciferase reporter growth, 96 h; Potency, µM (titrated, usually from 28.7 µM), actives largely listed as inhibitors; actives 6.9% (n = 320,000)
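Cell-based qHTS: luciferase-tagged P. falciparum in erythrocytes (2% hematocrit, 0.05% parasitemia final) incubated with compounds for 96 hours, 37 C, 5% CO2; luciferase detection reagent then added and luminescence measured.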
SARS PLpro yeast = SARS-CoV PLP inhibition in yeast. S. cerevisiae expressing SARS-CoV PLpro, growth rescue. Potency, µM (top dose mostly 32.9 µM), usual class: activators. actives 0.19% (n = 330,000); calls by dose curve; also: nearly all actives have a fitted effect of over 55% in size
Numbers stand for hits; - = inactive; ? = inconclusive; . = no result shown; [ ] = remark or other dose. This is a sample that favours compounds with a hit; in the whole collection about 9.4% have one here. Unless noted, calls follow the shape of the dose curve; as a rule, active = well fitted curve in the direction sought with a large enough effect; inconclusive = small, poorly fitted or top-dose-only effect, or another doubt; inactive = no such curve, though single readings can be large; an effect the other way counts as inactive or inconclusive.

SMILES	Pf growth 48h	AMA1 RON2 block	Pf growth 96h	SARS PLpro yeast
CCCCSc1nc(C)cc(C)c1S(=O)(=O)c1ccccc1C	?	-	10.4µM	-
CC(=O)C1=C(O)C(=O)N(c2cc(C(C)(C)C)on2)C1c1ccc(Br)cc1 (stereo not drawn)	10µM	-	.	-
COc1ccc(-c2nn(-c3ccccc3)cc2C(=O)N2CCN(S(=O)(=O)c3ccccc3[N+](=O)[O-])CC2)cc1	.	-	.	.
Cc1ccc(/C=C/C(=O)N2CCN(S(=O)(=O)/C=C/c3ccccc3)CC2)o1	-	-	5.86µM	-
CSc1nc2sccc2c(=O)[nH]1	-	-	-	-
COc1ccc(NC(=O)c2nn(C)c3c2CS(=O)(=O)c2ccccc2-3)cc1	-	-	?	-
CCc1ccc2oc(=O)cc(CN3CCOCC3)c2c1	-	-	.	-
CCc1ccc2nc(Nc3nc(COC)cc(=O)[nH]3)nc(C)c2c1	?	-	-	-
COC(=O)C1=C(c2ccc(F)cc2OCc2ccccc2)C[C@@H]2CC[C@H]1N2C(=O)NCCc1ccc(F)cc1	11.7µM	-	?	-
COc1ccc(CNCCC(c2ccc(F)cc2)c2ccc(OC)cc2)cc1 (stereo not drawn)	?	-[11.6 µM]	?	-
CCC(=O)Nc1cc(C(F)(F)F)ccc1N1CCOCC1	?	-	.	-
CC(C)(C)c1ccc(NC(=O)N2CCN(c3ccc([N+](=O)[O-])cn3)CC2)cc1	5.2µM	-	2.3µM	-
O=C(CNC(=O)c1ccco1)N/N=C/c1ccc(O)c([N+](=O)[O-])c1	-	-	-	?
COc1cc(OC)c(OC)cc1/C=C/C(=O)c1ccc(NS(=O)(=O)c2ccc(C)cc2)cc1	9.3µM	-	13µM	-
CCOC(=O)COc1cccc2c(=O)n(CC(=O)N3CCCCC3)ccc12	-	-	-	-
Fc1ccc(C[n+]2c(-c3ccccc3)cc(-c3ccccc3)cc2-c2ccccc2)cc1	0.928µM	-	0.37µM	-
CC(=O)OC(C)(C)/C=C/C(=O)[C@](C)(O)C1[C@H](O)C[C@@]2(C)C3CC=C4C(C=C(O[C@@H]5O[C@H](CO)[C@@H](O)[C@H](O)[C@H]5O)C(=O)C4(C)C)[C@]3(C)C(=O)C[C@]12C (stereo partly drawn)	.	-	.	-
CNS(=O)(=O)c1cccc(C(=O)NCC2(N3CCCCC3)CCCCC2)c1	-	-	-	-
COc1ccc(CC(=O)NNS(=O)(=O)c2ccccc2[N+](=O)[O-])cc1	-	-	4.65µM	-
C1=C(c2cccc3ccccc23)N2CCN=C2S1	?	-	13.1µM	-
O=C(CNC(=O)c1ccc(Cl)cc1Cl)NCCCn1ccnc1	.	-	-	-
COc1ccc(-c2noc(N3CCCC(C(=O)Nc4ccccc4F)C3)n2)cc1 (stereo not drawn)	-	-	10.4µM	-
CC(C)(Cc1c[nH]c2ccccc12)NCC(O)COc1ccccc1C#N (stereo not drawn)	16.9µM	.	7.57µM	.
CCOc1ccc(CCNC(=O)C2CCN(S(=O)(=O)N3CC(C)CC(C)C3)CC2)cc1OCC (stereo not drawn)	-	-	-	-
CCOC(=O)CSCC(=O)Nc1c(C(=O)C2CC2)oc2ccccc12	-	-	5.86µM	-
SMILES	Pf growth 48h	AMA1 RON2 block	Pf growth 96h	SARS PLpro yeast
O=C(N/N=C/C=C/c1ccccc1[N+](=O)[O-])c1ccncc1	-	-	-	-
CC(C)c1nnc(NC(=O)c2ccc(N3C(=O)CCC3=O)cc2)s1	-	-	-	-
CCCN=Cc1c(CCC)[nH]n(-c2nc3ccccc3s2)c1=O	?	-	?	-
CC(C)(C)C(=O)Nc1ccnn1C1CCN(C(=O)c2cccc(Cl)c2)CC1	-	-	?	-
CCC(C)NC(=O)c1ccc(NS(=O)(=O)c2ccc3[nH]c(=O)[nH]c3c2)cc1 (stereo not drawn)	-	-	?	-
O=C(CNC(=O)c1ccco1)N/N=C/c1ccccc1[N+](=O)[O-]	-	-	0.928µM	-
COc1cccc(N(CC(=O)NCCSCc2ccco2)S(=O)(=O)c2ccccc2)c1	?	-	?	-
O=C(Nc1ccc(Oc2ncnc3cc(Cl)ccc23)nc1)c1cccs1	-	-	-	-
c1ccc(CN2C3=NCCCN3c3ccccc32)cc1	8.28µM	-	-	-
COC(=O)C1=C(c2ccc(F)cc2OCc2ccccc2)C[C@@H]2CC[C@H]1N2C	?	-	?	-
Cc1ccc2ccc(C(Nc3cccc(C(F)(F)F)c3)c3cccnc3)c(O)c2n1 (stereo not drawn)	?	-	?	10µM
Cc1cc(Cl)c(S(=O)(=O)NC(C)C)cc1OCC(N)=O	-	-[2.32 µM]	-	-
CC(C)C1(C)N=C(c2ncccc2C(=O)O)NC1=O (stereo not drawn)	.	?	-	-
CC1C/C(=N\NC(=S)NCc2ccccc2)CC(C)(C)C1 (stereo not drawn)	.	-	4.15µM	-
CCCCn1nc2cc(C(=O)NCC34CC5CC(CC(C5)C3)C4)ccc2c1OC	?	-	14.7µM	-
Cc1ccccc1-c1ccc2n1Cc1cnnn1-c1ccccc1-2	.	25.1µM	.	.
Cc1c(C(=O)NN)[nH]c2ccc([N+](=O)[O-])cc12	-	-	-	-
O=C(COc1ccccc1-c1ccccc1)N/N=C/c1ccc2ccccc2c1	-	-	2.3µM	-
NNC(=O)CNC(c1ccccc1)c1cc(Br)ccc1NC(=O)CCN1CCOCC1 (stereo not drawn)	12µM	-	9.3µM	-
Cc1ccc2oc(=O)cc(CN3CCOCC3)c2c1	-	-	7.4µM	-
CCCCC(=O)Nc1nn(CCC)c2nc3ccccc3cc12	11.7µM	-	?	-
O=C(NNS(=O)(=O)c1ccc(F)cc1)c1ccccc1O	-	-	-	-
COc1nc(N(C)C)nc(N(C#N)CCOC(C)=O)n1	-	-	-	-
c1cc2c(cc1CN1CCN(C3CCCCCC3)CC1)OCO2	-	?	-	-
O=C(c1cccc(Cl)c1)C1CCCN(Cc2ccc(N3CCNC3=O)cc2)C1 (stereo not drawn)	?	-	9.28µM	-
CCCn1c(=O)c(C(=O)NCc2ccccc2)c(O)c2ccccc21	-	-	-	-
Cc1ccc(Cn2c(C)c3cnn(CC(=O)NC4CCCC4)c(=O)c3c2C)cc1	-	-	9.3µM	-
COc1ccc(C(=S)N2CCOCC2)cc1OC(=O)c1ccc(C)cc1	-	-	2.9µM	-
ClCc1nc2ccccc2n1Cc1ccccc1	6.57µM	-	?	-
